High-throughput results deposited in PubChem by National Center for Advancing Translational Sciences (NCATS).
FLuc counter = counter-screen for miR-21 project: firefly luciferase inhibitors or activators | purified FLuc, Km substrates, luminescence inhibition | 360,000 tested, 6.9% active | P08659 | Potency, µM (titrated, usually from 57.5 µM), for the others: at the top dose activity change, negative = inhibition, usual class: inhibitors | AID 588342;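 note: plate controls were vehicle for no effect and reference inhibitor for full effect; nearly all actives have a fitted effect of over 55% in size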
Target sequence (P08659 whole entry, looked up): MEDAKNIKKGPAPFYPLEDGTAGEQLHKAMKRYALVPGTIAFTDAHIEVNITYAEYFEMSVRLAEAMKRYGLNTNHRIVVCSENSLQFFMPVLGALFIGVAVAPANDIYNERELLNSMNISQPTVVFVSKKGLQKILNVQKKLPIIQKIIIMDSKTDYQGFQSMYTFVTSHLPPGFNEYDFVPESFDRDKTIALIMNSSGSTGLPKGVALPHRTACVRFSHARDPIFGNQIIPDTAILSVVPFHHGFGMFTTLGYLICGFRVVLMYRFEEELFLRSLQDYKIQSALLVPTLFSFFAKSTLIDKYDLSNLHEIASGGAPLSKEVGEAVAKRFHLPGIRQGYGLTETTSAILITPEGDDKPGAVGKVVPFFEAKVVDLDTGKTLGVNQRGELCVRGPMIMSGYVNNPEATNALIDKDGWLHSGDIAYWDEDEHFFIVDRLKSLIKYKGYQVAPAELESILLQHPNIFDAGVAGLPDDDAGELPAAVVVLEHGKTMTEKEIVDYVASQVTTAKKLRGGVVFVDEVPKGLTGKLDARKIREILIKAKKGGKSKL
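Purified P. pyralis luciferase, 10 nM final, with Km-level 10 uM D-luciferin and 10 uM ATP in 50 mM Tris acetate pH 7.5, 10 mM Mg acetate, 0.01% Tween-20, 0.05% BSA; 6-point qHTS titration about 60 µM downward; luminescence read.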
ELG1 genotox = inducers of genotoxicity in HEK293T ELG1-luciferase cells | HEK293T ELG1-luciferase reporter, luminescence, 16 h | Potency, µM (top dose mostly 46 µM), for inactives: at the top dose activity change, positive = activation, usual class: activators | 330,000 tested, 1.3% active | AID 504466; note: % of control where 0% means no effect; nearly all actives have a fitted effect of over 60% in size
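Luminescence read-out: rising ELG1-luciferase signal, reflecting elevated ELG1 protein under genetic stress, flags genotoxic compounds. Cells were treated for 16 hr at 37 °C before ONE-Glo detection.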
Rab9 prom act = activators of Rab9 promoter. Huh7 Rab9 promoter-luciferase reporter, luminescence, 24 h. Potency, µM (titrated, usually from 9.22 µM), without a hit: at the highest dose activation, negative = inhibition, hits mostly activators. 320,000 tested, 2.8% active. AID 485297; note: % of control where 0% means no effect; nearly all actives have a fitted effect of over 60% in size
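Luciferase signal after 10 min detection reagent at ambient indicates Rab9 promoter upregulation; stably transfected Huh7 cells were treated 24 h with compound in DMSO at 37 °C, 5% CO2.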
NPC1 promoter act = activators of NPC1 promoter. Huh7 NPC1 promoter luciferase reporter, 24 h. Potency, µM (top dose mostly 9.22 µM), for inactives: at the top dose activation, usual class: activators. 320,000 tested, 2.4% active. AID 485313; note: % of control where 0% means no effect; nearly all actives have a fitted effect of over 60% in size
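Luminescence read-out of NPC1 promoter-driven luciferase in stably transfected Huh7 cells; compounds delivered in DMSO and left 24 h at 37C, 5% CO2, qHTS titration format.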
SMN2 splice up = increases expression of the SMN2 splice variant; HEK293 SMN2-luciferase splicing reporter, luminescence, 30-36 h; Potency, µM (series often up to 46.1 µM), inactives show top-dose activity change, positive = activation, usual class: activators; 210,000 tested, 2.8% active; note: % of control where 0% means no effect; nearly all actives have a fitted effect of over 55% in size
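HEK293 cells carry an SMN2 […]–luciferase reporter in which exon 7 inclusion puts luciferase in frame. Cells were plated 10-12 h before compound addition, then incubated 30-36 h at 37C. ONE-Glo luminescence was read; sodium butyrate at 4.5 mM final served as control.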
An asterisk follows results filed as active; ? = inconclusive; / = no result shown; [ ] = another dose, or the depositor's remark. In the library only some 7.4% were active in any assay of this set; here they are far more common. Calls come from the whole dose curve; as a rule, active = well fitted curve in the direction sought with a large enough effect; inconclusive = small, poorly fitted or top-dose-only effect, or another doubt; inactive = no such curve, though single readings can be large; an effect the other way counts as inactive or inconclusive. Potency is the fitted concentration of half-maximal effect.

SMILES	FLuc counter	ELG1 genotox	Rab9 prom act	NPC1 promoter act	SMN2 splice up
Fc1ccc(N2CCN(c3cnc4ccccc4n3)CC2)cc1	11µM*	?	3.5µM*	2.8µM*	/
COc1ccc2c(c1)-c1nc(NC(=O)c3ccco3)sc1CC2	19µM*	13%	19%	14%	/
CC1CCCCC1NC(=O)/C=C/c1nc2ccccc2s1 (stereo not drawn)	?	3%	4%	27%	47%
O=C(Nc1ccccn1)c1cc(-c2ccc(Cl)s2)nc2ccccc12	?	-3%	-2%	2%	/
COc1ccc(NC(=O)CCS(=O)(=O)c2ccc3c(c2)n(C)c(=O)c(=O)n3C)cc1Cl	-1%	/	/	/	2%
N#Cc1c(N2C(=O)Nc3ccccc3N2O)sc2c1CCCC2	13µM*	11%	8%	18%	-7%
NC(=O)c1cn(-c2ccccc2)nc1-c1cc2ccccc2oc1=O	3%	2%	-4%	-1%	-6%
Nc1ccc(-c2nc3c(ccc4ccccc43)[nH]2)cc1	2.4µM*	?	?	?	/
CC(C)Sc1ncc(Cl)c(C(=O)N(Cc2ccc(N(C)C)cc2)C2CCS(=O)(=O)C2)n1 (stereo not drawn)	3%	/	/	/	1%
O=C(/C=C/c1ccccc1)NCCC1=CCCCC1	9.5µM*	?	2.8µM*	?	11µM*
O=C(c1cc2cc3ccc(Cl)cc3nc2o1)N1CCCCCC1	2.7µM*	?	3.5µM*	2.5µM*	/
CC(C)CCn1c(=O)c2sccc2n2c(CCCC(=O)NC3CCC(C)CC3)nnc12 (stereo not drawn)	-1%	/	/	/	/
COc1ccc(CCNC(=O)Cn2nnc(-c3ccc(C(F)(F)F)cc3)n2)cc1OC	-1%	/	/	/	-4%
Cc1nnc(C)n1/N=C/c1ccc2c(c1)OCCO2	2%	?	0%	0%	14%
CN(C)/C=N/c1c(C#N)cnn1-c1nc2ccccc2s1	-8%	13%	0.13µM*	0.11µM*	-10%
Cc1cccc(C(=O)Nc2ccc(C(=O)OCc3cc(=O)n4c(C)csc4n3)cc2)c1	-5%	/	/	/	/
Cc1ccc(C)c(Cn2c(=O)n(CCCC(=O)NCCc3ccc(Cl)cc3)c(=O)c3ccccc32)c1	-2%	/	/	/	9%
O=C(Nc1ccc2c(c1)OCO2)N1CCN(c2ccccc2Cl)CC1	19µM*	?	?	?	1%
COc1ccc(-c2c(C)c3ccc(O)cc3oc2=O)cc1	15µM*	13%[9.26 µM]	14%	?	/
COc1ccc(S(=O)(=O)c2cc3cc(C(C)(C)C)cc(O)c3oc2=O)cc1	-18%	/	/	/	-47%
Cc1cccc(NC(=O)/C(C#N)=C\c2ccc(C(=O)O)cc2)c1	?	-9%	-5%	-6%	-7%
Cc1ccc(-c2nc(C=Nc3cccc(C)c3)c(O)o2)cc1	?	12%	1%	6%	-18%
Cc1cc(C)nc(-n2nc(C)c3c2N(Cc2ccccc2)C(=O)CC3c2ccc(Cl)cc2)n1 (stereo not drawn)	-10%	/	/	/	/
CCOC(=O)c1c(C)[nH]c(C)c1S(=O)(=O)N(C)CC(=O)Nc1ccc(OC)cc1	4%	/	/	/	/
Cn1ncc2c1ncn1nc(CCc3ccccc3)nc21	7.6µM*	?	1.3µM*	0.79µM*	?
SMILES	FLuc counter	ELG1 genotox	Rab9 prom act	NPC1 promoter act	SMN2 splice up
CC(Sc1nc2ccccc2[nH]1)C(=O)Nc1ccc2c(c1)OCCO2 (stereo not drawn)	21µM*	0%	0%	-2%	-5%
COc1cc(OC)cc(-c2nc(-c3ccc(Br)cc3)no2)c1	13µM*	5%	?	27%	5%
Cc1ccnc(SCC(=O)N2CCc3ccccc32)n1	?	?	2.8µM*	3.2µM*	/
CCOc1cccc(C(=O)Nc2nnc(-c3ccco3)s2)c1	4.8µM*	?	4µM*	?	2.8µM*
O=C(Nc1cccc(C(=O)O)c1)/C(=C\c1ccc2c(c1)OCO2)NC(=O)c1ccc(Br)o1	21µM*	10%	?	?	?
C=CCn1c(C)cc(C(=O)CSc2n[nH]c(N)n2)c1C	19µM*	15µM*	19%	24%	?
COc1ccc(N2CCN(C(=O)Cn3cnc4sc(C)c(S(=O)(=O)N5CCC(C)CC5)c4c3=O)CC2)cc1	-1%	/	/	/	8%
CN=C1NN=C(c2cc(C)n(-c3ccc(Cl)cc3)c2C)CS1	4.8µM*	?	2.5µM*	4µM*	-7%
O=C(N/N=C/c1cn(-c2ccccc2)nc1-c1cc2ccccc2o1)c1ccncc1	1.9µM*	?	2.2µM*	2.8µM*	7.1µM*
CCCC(=O)OCC(=O)Nc1ccc(N=Nc2ccccc2)cc1	9.5µM*	21µM*	3.5µM*	2.2µM*	16µM*
COCC(=O)Nc1c(C(=O)Nc2ccc3c(c2)OCCO3)oc2ccccc12	/	3%	1.1µM*	1.4µM*	7.9µM*
COc1cc(/C=C(\C#N)C(=O)Nc2ccccc2C(=O)O)cc(Cl)c1OC	27µM*	0%	-1%	-9%	2%
N/C(=N\OC(=O)CCC1CCCC1)c1cccc([N+](=O)[O-])c1	9.5µM*	4%	1%	1%	/
CCOc1ccc(CCNC(=O)CSc2nnnn2-c2ccccc2)cc1OCC	-7%	/	/	/	5%
CCNc1ncc2nc(-c3ccc(F)cc3)c(=O)n(CCC#N)c2n1	/	/	/	/	-10%
CC(=O)Nc1ccc(NC(=O)CSc2nnc(NC(=O)c3ccc(Br)o3)s2)cc1	2.1µM*	6%	-3%	-3%	/
Cc1ccc(C(=O)Nc2ccc(C(=O)N/N=C/c3c[nH]c4ccccc34)cc2)cc1	?	3%	2%	11%	10%
Cc1ccc(/C=C/C(=O)NCCc2ccccc2)o1	17µM*	?	?	?	/
O=C(O)c1cc(-c2ccc(Cl)s2)nc2ccccc12	15µM*	-2%	4%	1%	?
O=C(c1cc(COc2ccc(F)cc2Cl)on1)N1CCSCC1	11µM*	?	4µM*	2.8µM*	/
O=C(NNC(=O)c1ccc(NC(=O)c2ccccc2)cc1)c1ccccc1	-3%	18%	-1%	-6%	4%
Cc1cc(N/N=C/c2ccc(O)c(C)c2O)nc(-c2ccccc2O)n1	?	-6%	0%	-1%	-63%
COC(=O)C1C(=O)c2c([nH]c(C(=O)OCCOC(C)C)c2C)CC1C (stereo not drawn)	13µM*	?	?	27%	1%
O=C(/C=C/c1ccccc1)Nc1sc2c(c1C(=O)O)CCC2	17µM*	-1%	?	?	/
Cc1ccccc1C(=O)Nc1ccc(C(=O)OCc2cc(=O)n3nc(C(C)C)sc3n2)cc1	-1%	/	/	/	/
CCC1CCCCN1C(=O)CCCOc1ccccc1 (stereo not drawn)	19µM*	13µM*	?	?	-2%
c1ccc2c(c1)NC1(CCCCCC1)n1c-2nc2ccccc21	13µM*	4µM*	3.2µM*	?	10µM*
COc1ccc2c(c1)CC/C(=C\c1ccc(C)o1)C2=O	2.4µM*	?	2.8µM*	2.5µM*	/
O=C(Nc1nc(-c2ccccc2)ns1)c1ccc(Cl)cc1	-6%	/	/	/	/
O=C(COC(=O)c1cccs1)NCCC1=CCCCC1	19µM*	-1%	8%	-1%	?
